Assay outcomes (PubChem)
Rows were chosen to be rich in hits. Some 3.5% of all compounds tested hit in one or more screens of this group.
FBW7 act = FBW7 E3 ligase activators, primary screen, biochemical, AlphaScreen, human. AlphaScreen FBW7–phospho-cyclin E peptide binding, activator screen. normalized activity (activation), % at 26.1 µM. actives 0.13% (n = 650,000). AID 1259310, 2017; in the data active = normalized activity above about 1.9%;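 note: purified mutant Fbw7 with reduced substrate affinity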
GPR151 activ = activators of human GPR151, primary screen, cell-based, PathHunter beta-arrestin, luminescence. G-protein coupled receptor 151 (Homo sapiens), Q8TDV0. PathHunter beta-arrestin GPR151 cells. activation, % at 11.2 µM. actives 1% (n = 650,000). AID 1508602, 2020; in the data active = activation above about 4.9%;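 note: 0% = median of compound wells and 100% = cells with positive control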
MITF primary = MITF inhibitors, primary screen, biochemical, AlphaScreen, human; AlphaScreen MITF homodimerization, bead proximity signal; inhibition, % at 2.6 µM; actives 0.91% (n = 650,000); in the data active = inhibition above about 50%;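 note: 0% = vehicle wells with protein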
Target sequence (O75030 whole entry, looked up): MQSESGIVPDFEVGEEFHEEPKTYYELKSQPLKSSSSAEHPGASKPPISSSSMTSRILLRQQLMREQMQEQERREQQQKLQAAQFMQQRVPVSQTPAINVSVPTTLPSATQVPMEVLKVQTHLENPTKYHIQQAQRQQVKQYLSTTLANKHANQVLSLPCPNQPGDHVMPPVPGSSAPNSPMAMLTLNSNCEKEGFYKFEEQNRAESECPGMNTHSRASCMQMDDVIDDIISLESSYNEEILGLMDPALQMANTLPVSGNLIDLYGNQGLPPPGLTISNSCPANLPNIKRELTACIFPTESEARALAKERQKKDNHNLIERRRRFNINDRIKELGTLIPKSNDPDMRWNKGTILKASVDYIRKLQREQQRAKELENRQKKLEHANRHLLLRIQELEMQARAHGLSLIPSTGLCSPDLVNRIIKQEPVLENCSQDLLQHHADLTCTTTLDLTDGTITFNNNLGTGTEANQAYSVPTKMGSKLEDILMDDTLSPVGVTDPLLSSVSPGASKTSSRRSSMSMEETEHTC
TEAD-YAP block = TEAD-YAP interaction inhibition, primary screen, TEAD-YAP interaction inhibitor project, luminescence, HEK-TIYL cells; TEAD-Gal4/YAP UAS-luciferase luminescence; AID 1259422, 2018; actives 1.4% (n = 640,000); inhibition, % at 9.12 µM; in the data active = inhibition above about 32%;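 note: 0% = median of test compound wells and 100% = reference inhibitor wells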
* marks the source's active call; other numbers are inactive results.

SMILES | FBW7 act | GPR151 activ | MITF primary | TEAD-YAP block
O=C(Nc1ccc(-c2nc3cc(NC(=O)c4ccco4)ccc3o2)cc1)c1ccco1 | 0.2 | 0.6 | 9.8 | -23.5
CC(C)(C)NCCCOc1ccccc1 | -0.1 | -0.8 | -24.5 | -4.3
N#CC1=C(N)Oc2c(ccc3cccnc23)C1c1ccccc1F (configuration not stated) | -1.1 | -0.6 | 2.0 | 58.4*
CCCCOc1ccccc1C(=O)NNC(=S)NC(C)=O | -0.9 | -0.9 | 37.7 | 15.6
O=C(c1cnn2c1NC(c1ccco1)CC2C(F)(F)F)N1CCN(Cc2ccccc2)CC1 (configuration not stated) | 0.0 | -1.1 | 28.0 | 44.8*
Cc1ccc2oc(Cc3ccccc3)nc2c1 | 0.3 | -2.1 | 19.6 | 47.0*
CCOC(=O)c1[nH]c(C)c(C(=O)Nc2cc(F)ccc2F)c1C | 0.0 | 0.1 | 14.5 | 41.9*
CN1CCCC(OC(=O)c2cc(Cl)ccc2Cl)C1 (configuration not stated) | -0.1 | -0.2 | -6.2 | -5.7
CCCOc1ccc(/C=N/Nc2nc(C)cc(=O)[nH]2)c(O)c1 | -0.8 | 1.8 | 34.3 | 85.6*
Cc1cccc(N2CCN(C(=O)c3cc(S(=O)(=O)N4CCCC4)cn3C)CC2)c1C | 0.0 | -0.7 | -12.4 | 57.5*
COc1ccc2c(c1)CC(C(=O)Nc1cc3cc(-c4ccncc4)ccc3cn1)CO2 (configuration not stated) | -0.1 | -1.7 | -9.2 | 59.4*
COc1ccc(CCNC(=O)c2ccc3c(=O)n(Cc4ccco4)c(=S)[nH]c3c2)cc1OC | -0.2 | -0.6 | -4.9 | -8.2
NS(=O)(=O)c1ccc(NC(=O)CSc2nc(-c3ccc(F)cc3)cs2)cc1 | 0.0 | -8.3 | -6.8 | -3.8
CCOC(=O)c1ccc(NC(=O)CSc2nc3cc4c(cc3cc2C#N)OCO4)cc1 | 0.2 | 0.2 | 12.1 | 18.8
CC(C)(C)NS(=O)(=O)c1ccc(NC(=O)COc2ccc([N+](=O)[O-])cc2)cc1 | -0.1 | 0.8 | -5.7 | -1.2
COc1ccc(CN2CCN(C(=O)c3cccnc3)CC2)c(OC)c1 | -0.1 | 0.5 | 43.5 | -4.4
O=[N+]([O-])c1ccc(NC(c2ccco2)c2ccc3cccnc3c2O)cc1 (configuration not stated) | -2.0 | 0.7 | 57.6* | 69.8*
COc1ccc2oc(-c3ccccc3Cl)cc(=O)c2c1 | 2.6* | -4.9 | 5.8 | 48.5*
O=[N+]([O-])c1cccc(C2C=C(c3ccc(Cl)cc3)Nc3nnnn32)c1 (configuration not stated) | 0.0 | 0.6 | 8.6 | 5.9
C=CCOC(=O)C1=C(C)NC2=C(C(=O)CCC2)C1c1cc(OC)c(OC)cc1[N+](=O)[O-] (configuration not stated) | -0.6 | 1.6 | 10.5 | 31.9*
COc1ccc(S(=O)(=O)Nc2ccc3c(c2)OCCO3)cc1Br | -0.2 | 0.3 | -2.7 | 0.0
Cc1ccc(Cl)cc1NC(=O)c1cc(=O)n(C)c(=O)[nH]1 | -0.1 | -0.4 | -5.0 | -0.4
Nc1nc(-c2ccc(O)c(O)c2)cs1 | -0.1 | 0.5 | 79.2* | 2.6
O=C(CN(c1ccc(Cl)cc1Cl)S(=O)(=O)c1ccccc1)Nc1ccccc1 | 0.5 | 1.7 | 11.3 | 9.9
Cc1cccc(C)c1N=C1S/C(=C\c2ccc(OCc3ccc(Cl)cc3Cl)cc2)C(=O)N1c1ccccc1 | -0.1 | 0.6 | 6.8 | 0.1
SMILES | FBW7 act | GPR151 activ | MITF primary | TEAD-YAP block
COc1ccccc1C(=O)N1CCN(Cc2ccccc2[N+](=O)[O-])CC1 | 0.1 | -0.9 | -0.4 | 1.8
Cc1ccc(C(=O)On2c(-c3ccccc3F)nc3ccccc3c2=O)cc1C | 0.2 | -0.7 | -4.5 | -3.8
CCOc1ccccc1C(=O)Nc1ccc(S(=O)(=O)N2CCC(C)CC2)cc1 | 0.0 | 1.1 | -0.1 | -2.2
CCCS(=O)(=O)c1ncc(Cl)c(C(=O)Nc2ccc(C(=O)OC)cc2)n1 | 0.1 | -1.2 | 5.2 | 42.8*
Cc1ccc(-c2c(NCCN3CCN(c4ccccc4F)CC3)c(=O)c2=O)cc1 | 0.2 | -0.4 | 6.8 | 0.9
O=C(Nc1cccc(Cl)c1)c1ccc(CN2CCc3ccccc3C2)cc1 | -0.2 | -2.3 | -18.8 | 40.0*
CCOc1ccc2[nH]c(=O)c(CN(CC3CCCO3)C(=O)N(C)C)cc2c1 (configuration not stated) | 0.1 | 0.1 | 18.3 | -8.9
CN(C)c1ccc(/C=C2/NC(=O)NC2=O)cc1Br | 0.1 | 0.1 | 14.3 | -8.0
NC(=O)c1ccc(-c2nc(NCCCN3CCCC3=O)c3ncn(-c4ccccc4)c3n2)cc1 | -0.1 | 1.0 | 13.7 | 55.1*
CC1=NN(c2nc3ccccc3s2)C(=O)/C1=C\N(C)C | 0.1 | -8.6 | 9.3 | 67.8*
CN(Cc1ccco1)C(=O)C(=O)Nc1ccc2nc3n(c(=O)c2c1)CCCCC3 | -0.2 | -0.8 | -3.4 | -7.0
Cn1c(SCC2CCCO2)nnc1-c1ccccc1O (configuration not stated) | 0.4 | 0.2 | 10.3 | 61.1*
O=C(COC(=O)c1ccc2c(c1)C(=O)N(c1cccc(Cl)c1)C2=O)c1ccc([N+](=O)[O-])cc1 | 0.5 | -0.1 | 1.1 | 3.0
O=c1cc(CN2CCN(Cc3ccc4c(c3)OCO4)CC2)c2cc(O)c(O)cc2o1 | -0.8 | 4.0 | 90.5* | -3.4
CC1CCc2sc(NC(=O)c3cc(Cl)ccc3[N+](=O)[O-])c(C#N)c2C1 (configuration not stated) | 0.1 | -1.3 | 8.9 | 51.0*
C=CCN1C(=O)OC(C)(CCC=C(C)C)C1(C)O (configuration not stated) | 0.0 | 0.2 | -0.2 | -0.3
COc1ccc([N+](=O)[O-])cc1NC(=O)COc1ccc(Br)cc1C | 0.1 | -0.4 | -8.3 | 84.3*
Brc1ccc(-c2c[n+]3c(n2-c2ccccc2)SCC3)cc1 | 0.0 | -0.5 | -10.9 | 3.3
O=C(CSc1n[nH]c(-c2ccncc2)n1)c1ccc(O)c(O)c1 | -0.2 | 4.8 | 99.2* | -3.6
O=C(Nc1cccc(F)c1)c1ccc(Oc2ccccc2)cc1 | 0.2 | -4.9 | -5.8 | -6.6
O=c1/c(=C\c2ccc3c(c2)OCO3)sc2nc3ccccc3n12 | 0.1 | -0.4 | 6.2 | 37.7*
Cc1c(Cl)cccc1NC(=O)C1CCN(C(=O)Cc2ccccc2)CC1 | 0.0 | 0.4 | -1.1 | 4.0
CCN(CC)C(=O)c1cc(-c2ccc(Cl)cc2Cl)on1 | 0.4 | 0.2 | 12.8 | -77.4
COc1cc(Nc2nc(Nc3nc4ccccc4n3C)nc3c2ncn3-c2ccsc2)cc(OC)c1OC | -0.1 | -1.5 | 13.9 | 36.9*
c1ccc(Oc2ccc(Nc3nccn4c(-c5ccoc5)cnc34)cc2)cc1 | -0.2 | 1.5 | -3.7 | -4.1
